Hits are enriched below; roughly 5.9% of the tested compounds scored in any of these assays.
TrxR1 substrate: rat thioredoxin reductase 1 substrate activity. O89049. AID 588456. Potency, µM (titrated, usually from 114 µM), without a hit: at the highest dose activity change, negative = substrate turnover. purified TrxR1 substrate turnover, NADPH consumption readout. 390,000 compounds, 0.01% hits; further: potency means the concentration at half of the fitted maximal effect; nearly all actives have a fitted effect of over 50% in size
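Rat TrxR1, dispensed at 90 nM, was prereduced with 400 uM NADPH (final) for 5 min at ~22 deg C, then incubated with compound 15 min before 400 uM selenite. A first-read NADPH fluorescence drop versus no-compound background flagged substrates.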
VP16 counter: Gal4-VP16 reporter inhibition counter-screen. Potency, µM (doses to about 53.6 µM), for inactives: at the highest dose activity, negative = inhibition, most hits filed as inhibitors. Drosophila S2 Gal4-VP16 UAS-luciferase, luminescence, 20 h. 310,000 compounds, 3.5% hits;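 further: Gal4-VP16 expression switched on by copper sulfate through the metallothionein promoter; potency means the concentration at half of the fitted maximal effect; nearly all actives have a fitted effect of over 50% in size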
FBPA coupling cs: coupling enzyme interference in Giardia aldolase counter-screen; activity change, negative = inhibition, % at 58.2 µM, hits read low; coupling enzyme system counterscreen, AmpLite Red fluorescence; AID 2472; 290,000 compounds, 0.67% hits; in the data active means activity change below about -30%
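Compounds tested against the coupling enzymes alone at 57.5 uM final; readout was AmpLite Red fluorescence (525/598 nm) after 20 min at RT.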
rTrxR1 inhibitor: rat TrxR1 inhibition; recombinant rTrxR1, NADPH fluorescence consumption, selenite substrate; AID 588453; 390,000 compounds, 1% hits; O89049; Potency, µM (titrated, usually from 114 µM), inactives show top-dose activity change, negative = inhibition, most hits filed as inhibitors; further: potency means the concentration at half of the fitted maximal effect; nearly all actives have a fitted effect of over 65% in size
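Rat TrxR1 (90 nM in the dispensed reagent) was pre-reduced with 400 uM NADPH for 5 min at room temperature, then incubated with compound for 15 min. After 400 uM selenite was added, NADPH fluorescence (Ex 340/Em 450 nm) was followed for 8 min.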
RORg inh: inhibitors of mouse ROR gamma transcriptional activity. Potency, µM (top dose mostly 53.6 µM), for inactives: top-dose activity change, negative = inhibition, usual class: inhibitors. 310,000 compounds, 5.4% hits. Drosophila S2 Gal4-RORgamma UAS-luciferase reporter, 20 h. P51450; further: potency means the concentration at half of the fitted maximal effect; nearly all actives have a fitted effect of over 60% in size
Target sequence (P51450 whole entry, looked up, the tested form may be a part): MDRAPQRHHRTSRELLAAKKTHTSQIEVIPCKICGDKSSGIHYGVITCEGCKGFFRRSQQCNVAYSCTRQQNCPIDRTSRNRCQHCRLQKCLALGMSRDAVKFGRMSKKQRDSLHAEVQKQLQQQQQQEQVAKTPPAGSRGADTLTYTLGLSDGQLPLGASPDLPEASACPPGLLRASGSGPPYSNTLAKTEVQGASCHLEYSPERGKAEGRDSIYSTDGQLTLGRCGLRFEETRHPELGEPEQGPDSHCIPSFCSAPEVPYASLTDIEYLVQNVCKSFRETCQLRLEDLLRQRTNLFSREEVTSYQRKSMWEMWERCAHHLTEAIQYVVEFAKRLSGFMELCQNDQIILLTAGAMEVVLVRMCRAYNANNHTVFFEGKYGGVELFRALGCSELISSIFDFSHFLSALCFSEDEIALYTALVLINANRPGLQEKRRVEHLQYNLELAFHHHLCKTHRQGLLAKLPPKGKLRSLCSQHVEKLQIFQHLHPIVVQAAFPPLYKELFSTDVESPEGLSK
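Read-out: Photinus luciferase luminescence; inhibitors lower reporter signal. Insect Schneider cells with Gal4-ROR gamma fusion under metallothionein promoter, UAS reporter; 700 uM final copper sulfate induction, 20 hr, ambient temperature.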
GALK inhibitor: inhibitors of human galactokinase | P51570 | Purified GALK, Kinase-Glo residual ATP luminescence | Potency, µM (series often up to 57.5 µM), without a hit: top-dose activity change, negative = inhibition, hits mostly inhibitors | 270,000 compounds, 0.007% hits | AID 1868; further: potency means the concentration at half of the fitted maximal effect
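Kinase-Glo Plus luminescence measured ATP left after a 1 h room-temperature reaction. The reaction used 5 nM GALK, 100 uM galactose and 35 uM ATP at pH 8.0 (20 mM HEPES, 5 mM MgCl2, 60 mM NaCl, 1 mM DTT, 0.01% BSA).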
Active calls of the source: *; [ ] = remark or other dose. Unless noted, the call rests on the fitted dose curve; in most records, active means well fitted curve in the direction sought with a large enough effect; inconclusive means small, poorly fitted or top-dose-only effect, or another doubt; inactive means no such curve, though single readings can be large; an effect the other way counts as inactive or inconclusive. On the % scale 0 is the no-effect control and ±100 the full control effect.

What do the screens show for `CCOc1ccc(CC(=O)Nc2ccc(-c3ccc4nnc(C)n4n3)cc2)cc1`?
TrxR1 substrate: 22.7%; VP16 counter: -9.4%; FBPA coupling cs: 3.3; rTrxR1 inhibitor: 8.8%; RORg inh: -28.2%; GALK inhibitor: -0.2%

How did Cc1cc(C)nc(Nc2n[nH]c(-c3ccccc3Br)n2)n1 do in these assays?
TrxR1 substrate: -1.3%; VP16 counter: inconclusive; FBPA coupling cs: 2.1; rTrxR1 inhibitor: 9.2%; RORg inh: 14.1µM*; GALK inhibitor: 0.1%

How did CCOC(=O)c1cnn(-c2ccccn2)c1N do in these assays?
TrxR1 substrate: 7.3%[57.1 µM]; VP16 counter: -2.0%; FBPA coupling cs: 1.2; rTrxR1 inhibitor: 10.8%[57.1 µM]; RORg inh: 32.2%; GALK inhibitor: 5.7%

How did CCCC1Cc2c(sc(NC(=S)NC(=O)c3ccccc3)c2C#N)CO1 (stereo not drawn) do in these assays?
VP16 counter: inconclusive; FBPA coupling cs: 1.2; RORg inh: 4.47µM*; GALK inhibitor: -3.9%

What do the screens show for `Cc1nc2ccc(S(=O)(=O)NCC(=O)N3CCN(c4ccccc4)CC3)cc2s1`?
TrxR1 substrate: 3.3%; VP16 counter: -5.6%; FBPA coupling cs: 5.3; rTrxR1 inhibitor: 5.3%; RORg inh: 35.8%; GALK inhibitor: -0.1%

Results for O=C1C(=Cc2ccco2)CCCC1=Cc1ccco1 ?
TrxR1 substrate: inconclusive; rTrxR1 inhibitor: 44.7µM*

Results for Cc1ccccc1C1C(C#N)=C2N=C(N)c3c(sc4c3CCCCC4)N2C2=C1C(=O)CC(C)(C)C2 (stereo not drawn) ?
TrxR1 substrate: -1.4%; VP16 counter: inconclusive; FBPA coupling cs: 0.6; rTrxR1 inhibitor: inconclusive; RORg inh: 12.6µM*

What do the screens show for `COc1cc(/C=N/n2c(C3CCCCC3)n[nH]c2=S)cc(OC)c1O`?
TrxR1 substrate: -4.1%[57.1 µM]; VP16 counter: -4.2%; FBPA coupling cs: 3.6; rTrxR1 inhibitor: -20.8%; RORg inh: -31.3%; GALK inhibitor: 2.4%

Results for Cc1cc2nc(SCC(=O)N(C)C)c3c(c2cc1C)CCCC3 ?
TrxR1 substrate: 4.6%; VP16 counter: -1.3%; FBPA coupling cs: 2.7; rTrxR1 inhibitor: 1.7%; RORg inh: inconclusive; GALK inhibitor: 2.8%

How did Cc1ccc(Cl)cc1N1CCN(C(=O)Cc2csc(Nc3nc(=S)[nH]c4ccccc34)n2)CC1 do in these assays?
TrxR1 substrate: 3.6%[57.1 µM]; VP16 counter: 3.55µM*; FBPA coupling cs: -4.8; rTrxR1 inhibitor: 34.1%[57.1 µM]; RORg inh: 0.631µM*; GALK inhibitor: 12.4%

How did CC1=NN(C(=O)Cc2ccc([N+](=O)[O-])cc2)C(O)(c2cccnc2)C1 (stereo not drawn) do in these assays?
TrxR1 substrate: 6.9%[57.1 µM]; VP16 counter: -6.3%[0.365 µM]; FBPA coupling cs: 5.1; rTrxR1 inhibitor: 17.0%[57.1 µM]; RORg inh: 14.1µM*; GALK inhibitor: 0.0%

What do the screens show for `CCc1ccc(O)c(N=Cc2ccccc2O)c1`?
TrxR1 substrate: 7.8%[57.1 µM]; VP16 counter: -28.3%; FBPA coupling cs: -0.1; rTrxR1 inhibitor: -2.1%[57.1 µM]; RORg inh: 12.6µM*; GALK inhibitor: -2.7%

How did O=c1c2ccccc2[nH]c(=S)n1CCC1=CCCCC1 do in these assays?
TrxR1 substrate: -2.3%; VP16 counter: 1.41µM*; FBPA coupling cs: -1.9; rTrxR1 inhibitor: 14.2%; RORg inh: 1.58µM*; GALK inhibitor: 1.5%

What do the screens show for `CNC(=S)N(CCc1c(C)[nH]c2ccc(Cl)cc12)Cc1cccs1`?
VP16 counter: -2.8%; FBPA coupling cs: -0.1; RORg inh: inconclusive; GALK inhibitor: 5.1%

Results for CCOc1ccccc1OCCCCCc1c(C)n[nH]c1C ?
TrxR1 substrate: 3.2%[57.1 µM]; VP16 counter: inconclusive; FBPA coupling cs: -0.8; rTrxR1 inhibitor: 7.3%[57.1 µM]; RORg inh: inconclusive; GALK inhibitor: 0.3%

Results for Cc1ncc(CO)c(/C=N/NC(=O)c2cc3c(s2)CCCC3)c1O ?
TrxR1 substrate: 5.4%[2.29 µM]; VP16 counter: 3.7%; FBPA coupling cs: 4.7; rTrxR1 inhibitor: -1.5%[2.29 µM]; RORg inh: 10µM*; GALK inhibitor: 5.7%

How did COc1ccc(CCN(C)C2CC(=O)N(c3ccccc3)C2=O)cc1OC (stereo not drawn) do in these assays?
TrxR1 substrate: 11.6%[57.1 µM]; VP16 counter: 15.8µM*; FBPA coupling cs: -0.9; rTrxR1 inhibitor: -2.8%[57.1 µM]; RORg inh: inconclusive; GALK inhibitor: 5.9%

How did CCC(OC(C)=O)c1cc2c(cc1[N+](=O)[O-])OCCO2 (stereo not drawn) do in these assays?
TrxR1 substrate: -7.4%; VP16 counter: -3.0%; FBPA coupling cs: 1.3; rTrxR1 inhibitor: 17.5%; RORg inh: -1.6%; GALK inhibitor: 6.3%

Results for O=C(NNC(=O)C12CC3CC(CC(C3)C1)C2)c1ccccn1 ?
TrxR1 substrate: 4.4%[57.1 µM]; VP16 counter: 4.47µM*; FBPA coupling cs: 1.8; rTrxR1 inhibitor: 3.3%[57.1 µM]; RORg inh: 0.501µM*; GALK inhibitor: 4.2%

Results for O=S(=O)(NCC(c1ccccc1)N1CCc2ccccc21)c1ccc(Cl)cc1 (stereo not drawn) ?
TrxR1 substrate: -4.4%; rTrxR1 inhibitor: -2.0%

Results for Cc1ccc(/C=N\NC(=O)c2cncc(Br)c2)o1 ?
TrxR1 substrate: -16.1%; VP16 counter: inconclusive; FBPA coupling cs: -3.7; rTrxR1 inhibitor: -13.7%; RORg inh: 5.01µM*

How did CN(CC(=O)Nc1ccccc1Sc1ccccc1)Cc1nc2ccccc2c(=O)[nH]1 do in these assays?
TrxR1 substrate: -3.9%; VP16 counter: 3.55µM*; FBPA coupling cs: 0.5; rTrxR1 inhibitor: 38.6%[57.1 µM]; RORg inh: 0.447µM*; GALK inhibitor: 0.2%

What do the screens show for `COc1cccc(CNS(=O)(=O)c2ccc(-c3cc(C(F)(F)F)on3)s2)c1`?
TrxR1 substrate: 0.3%[57.1 µM]; rTrxR1 inhibitor: 29.3%[57.1 µM]

Results for COc1ccc(C2CC(C(F)(F)F)n3nc(C(=O)NCc4c(C)nn(C)c4C)c(Cl)c3N2)cc1 (stereo not drawn) ?
TrxR1 substrate: -2.1%[57.1 µM]; VP16 counter: 22.4µM*; FBPA coupling cs: 10.0; rTrxR1 inhibitor: 23.7%; RORg inh: -3.0%; GALK inhibitor: -0.2%

How did CCN(CC)c1ccc(Nc2nc(N3CCOCC3)c3ccccc3n2)cc1 do in these assays?
TrxR1 substrate: -2.7%[57.1 µM]; VP16 counter: 11.2µM*; FBPA coupling cs: 1.2; rTrxR1 inhibitor: -20.9%[57.1 µM]; RORg inh: -41.7%; GALK inhibitor: -0.2%

How did C/C(=N\NC(=O)c1cc(-c2cccs2)nc2ccccc12)c1ccccn1 do in these assays?
TrxR1 substrate: 34.0%; VP16 counter: 0.562µM*; FBPA coupling cs: -1.1; rTrxR1 inhibitor: -5.0%; RORg inh: 0.1µM*; GALK inhibitor: -2.4%

Results for N#C/C(=C\c1ccccc1[N+](=O)[O-])C(=O)NC1CCCCC1 ?
TrxR1 substrate: -9.4%; VP16 counter: 8.91µM*; FBPA coupling cs: -4.4; rTrxR1 inhibitor: -31.5%; RORg inh: inconclusive; GALK inhibitor: -3.8%
